Experimental data reported in PubChem BioAssay (EPA / NIEHS).
Where “and” joins values, the source holds several entries; their conditions need not be identical. Equal values may be shown once. Results filed as inconclusive are left out. More than one record can exist for a structure, and the calls need not agree. Calls of active or inactive are those of the source. The calls were made as follows: active = hit-call score of the fitted dose curve at least 0.9, where 1 is the maximum; inconclusive = response in the unintended direction; inactive = score below 0.9.

How the values were obtained:
[1] = molecular target: human Caspase 10 (CASP10), CASP10 (gene 843) (UniProt Q92851); test: NVS_ENZ_hCASP10: NovaScreen (NVS) Enzymatic Assay for human Caspase 10 (CASP10) (AID 2283133)
Outline: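 Fluorescence-intensity enzyme read-out of E. coli-expressed CASP10 activity, 1 h after compound. Single-point duplicates at 25 uM preceded concentration-response testing (top 50 uM) of hits; inhibition expressed as signal loss versus DMSO.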

[2] = molecular target: human AKT serine/threonine Kinase 1 (AKT1), AKT1 (gene 207) (UniProt P31749); test: NVS_ENZ_hAKT1: NovaScreen (NVS) Enzymatic Assay for human AKT serine/threonine Kinase 1 (AKT1) (AID 2283138)
Sequence of human AKT serine/threonine Kinase 1 (AKT1), AKT1 (gene 207) (P31749 whole entry, looked up): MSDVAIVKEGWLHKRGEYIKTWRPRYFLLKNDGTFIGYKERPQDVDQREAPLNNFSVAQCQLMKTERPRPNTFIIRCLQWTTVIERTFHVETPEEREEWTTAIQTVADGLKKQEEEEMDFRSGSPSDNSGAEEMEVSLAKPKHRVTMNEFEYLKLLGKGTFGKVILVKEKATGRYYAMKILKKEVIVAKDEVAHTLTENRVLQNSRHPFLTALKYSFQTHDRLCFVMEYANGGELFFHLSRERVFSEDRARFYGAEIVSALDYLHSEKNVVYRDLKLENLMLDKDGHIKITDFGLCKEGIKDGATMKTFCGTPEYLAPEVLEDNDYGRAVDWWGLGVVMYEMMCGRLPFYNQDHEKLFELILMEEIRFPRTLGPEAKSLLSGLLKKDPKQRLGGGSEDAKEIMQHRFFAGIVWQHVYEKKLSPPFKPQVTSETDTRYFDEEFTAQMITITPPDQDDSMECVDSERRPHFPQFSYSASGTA
Outline: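 A biochemical assay with recombinant enzyme and specific substrate, read by fluorescence intensity with mobility-shift separation 1 hour after dosing. Actives from 25 uM duplicate screening were titrated up to 50 uM against DMSO baseline.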

[3] = molecular target: human AKT serine/threonine Kinase 2 (AKT2), AKT2 (gene 208) (UniProt P31751); test: NVS_ENZ_hAKT2: NovaScreen (NVS) Enzymatic Assay for human AKT serine/threonine Kinase 2 (AKT2) (AID 2283141)
Sequence of human AKT serine/threonine Kinase 2 (AKT2), AKT2 (gene 208) (P31751 whole entry, looked up): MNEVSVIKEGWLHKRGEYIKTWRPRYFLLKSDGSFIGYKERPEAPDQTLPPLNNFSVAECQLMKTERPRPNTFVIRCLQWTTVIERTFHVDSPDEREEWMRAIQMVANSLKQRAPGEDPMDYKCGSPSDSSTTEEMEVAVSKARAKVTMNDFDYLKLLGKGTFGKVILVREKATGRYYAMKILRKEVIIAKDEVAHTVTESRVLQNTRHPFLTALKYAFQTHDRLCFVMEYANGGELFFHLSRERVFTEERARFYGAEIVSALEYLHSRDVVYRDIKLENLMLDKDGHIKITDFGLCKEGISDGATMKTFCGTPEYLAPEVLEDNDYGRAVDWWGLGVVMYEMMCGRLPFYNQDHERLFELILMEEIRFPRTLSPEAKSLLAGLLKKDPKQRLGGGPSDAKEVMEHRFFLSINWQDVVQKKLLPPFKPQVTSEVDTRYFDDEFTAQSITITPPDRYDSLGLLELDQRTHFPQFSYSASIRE
Outline: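 Cell-free fluorescence/electrophoretic mobility shift readout of recombinant human AKT2 activity, 1 h after chemical dosing. Duplicate primary screen at 25 uM, then singleton concentration-response up to 50 uM; loss of signal versus DMSO baseline.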

[4] = molecular target: human Beta-secretase (BACE), BACE1 (gene 23621) (UniProt P56817); test: NVS_ENZ_hBACE: NovaScreen (NVS) Enzymatic Assay for human Beta-secretase (BACE) (AID 2283140);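 also: hits are inhibitors that reduce fluorescent substrate signal versus DMSO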
Sequence of human Beta-secretase (BACE), BACE1 (gene 23621) (P56817 whole entry, looked up): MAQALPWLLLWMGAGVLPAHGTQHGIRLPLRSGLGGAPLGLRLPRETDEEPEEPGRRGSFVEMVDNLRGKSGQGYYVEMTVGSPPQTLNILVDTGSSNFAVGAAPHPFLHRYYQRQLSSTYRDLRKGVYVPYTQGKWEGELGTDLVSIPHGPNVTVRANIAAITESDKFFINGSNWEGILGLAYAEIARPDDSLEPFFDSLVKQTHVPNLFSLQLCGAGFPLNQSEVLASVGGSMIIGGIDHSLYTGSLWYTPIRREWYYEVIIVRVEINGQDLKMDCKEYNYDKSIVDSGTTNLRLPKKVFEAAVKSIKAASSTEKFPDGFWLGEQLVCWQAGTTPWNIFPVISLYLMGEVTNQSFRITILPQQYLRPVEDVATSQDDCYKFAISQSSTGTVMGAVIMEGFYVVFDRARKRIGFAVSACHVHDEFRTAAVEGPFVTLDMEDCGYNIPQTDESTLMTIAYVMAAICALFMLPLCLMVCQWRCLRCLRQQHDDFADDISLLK
Outline: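 Enzyme activity of SF9-produced BACE1 is measured cell-free by fluorescence, 1 hour post dosing, normalised to DMSO. Screening used 25 uM in duplicate, with concentration-response follow-up for actives.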

[5] = molecular target: human Aurora Kinase A - serine/threonine-protein Kinase 6 (AurA), AURKA (gene 6790) (UniProt O14965); test: NVS_ENZ_hAurA: NovaScreen (NVS) Enzymatic Assay for human Aurora Kinase A - serine/threonine-protein Kinase 6 (AurA) (AID 2283142)
Sequence of human Aurora Kinase A - serine/threonine-protein Kinase 6 (AurA), AURKA (gene 6790) (O14965 whole entry, looked up): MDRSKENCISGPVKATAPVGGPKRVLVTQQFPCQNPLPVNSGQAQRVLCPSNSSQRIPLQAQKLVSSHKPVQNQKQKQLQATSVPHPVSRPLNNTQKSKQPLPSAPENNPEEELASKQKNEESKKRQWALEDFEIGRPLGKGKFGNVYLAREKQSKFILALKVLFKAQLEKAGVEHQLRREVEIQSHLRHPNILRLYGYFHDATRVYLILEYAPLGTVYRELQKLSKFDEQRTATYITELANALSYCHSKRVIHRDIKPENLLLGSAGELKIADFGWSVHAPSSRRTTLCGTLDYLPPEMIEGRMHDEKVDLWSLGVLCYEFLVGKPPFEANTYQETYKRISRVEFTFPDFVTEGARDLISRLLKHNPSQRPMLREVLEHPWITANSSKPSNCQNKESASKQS
Outline: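 Recombinant human AurA activity read by fluorescence after mobility-shift separation of product from substrate; 1 hour incubation. Chemicals first run in duplicate at 25 uM, then concentration series to 50 uM if over threshold; fitted relative to DMSO.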

[6] = molecular target: human Casein Kinase 2- alpha 2 beta 2 (CK2a2b2), CSNK2A1 (gene 1457) (UniProt P68400); test: NVS_ENZ_hCK2a2b2: NovaScreen (NVS) Enzymatic Assay for human Casein Kinase 2- alpha 2 beta 2 (CK2a2b2) (AID 2283147)
Sequence of human Casein Kinase 2- alpha 2 beta 2 (CK2a2b2), CSNK2A1 (gene 1457) (P68400 whole entry, looked up): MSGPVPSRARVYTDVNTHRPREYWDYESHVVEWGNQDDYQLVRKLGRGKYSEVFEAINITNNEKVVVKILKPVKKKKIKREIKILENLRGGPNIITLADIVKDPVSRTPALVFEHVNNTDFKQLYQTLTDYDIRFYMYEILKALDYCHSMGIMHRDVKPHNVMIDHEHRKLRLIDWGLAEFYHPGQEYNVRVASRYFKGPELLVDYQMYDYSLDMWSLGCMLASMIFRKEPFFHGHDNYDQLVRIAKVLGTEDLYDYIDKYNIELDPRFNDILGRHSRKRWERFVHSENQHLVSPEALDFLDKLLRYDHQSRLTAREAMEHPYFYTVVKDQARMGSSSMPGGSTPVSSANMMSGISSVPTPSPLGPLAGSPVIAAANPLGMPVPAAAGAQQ
Outline: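 Compounds were first screened in duplicate at 25 uM, and those passing the threshold were re-tested in concentration series up to a 50 uM maximum. Kinase activity of recombinant human CK2 α2β2 was measured 1 h after dosing by fluorescent substrate/product mobility-shift separation.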

[7] = molecular target: Caspase-1 (Homo sapiens) (UniProt P29466); test: NVS_ENZ_hCASP1: NovaScreen (NVS) Enzymatic Assay for human Caspase 1 (CASP1) (AID 2283132)
Sequence of Caspase-1 (Homo sapiens) (P29466 whole entry, looked up): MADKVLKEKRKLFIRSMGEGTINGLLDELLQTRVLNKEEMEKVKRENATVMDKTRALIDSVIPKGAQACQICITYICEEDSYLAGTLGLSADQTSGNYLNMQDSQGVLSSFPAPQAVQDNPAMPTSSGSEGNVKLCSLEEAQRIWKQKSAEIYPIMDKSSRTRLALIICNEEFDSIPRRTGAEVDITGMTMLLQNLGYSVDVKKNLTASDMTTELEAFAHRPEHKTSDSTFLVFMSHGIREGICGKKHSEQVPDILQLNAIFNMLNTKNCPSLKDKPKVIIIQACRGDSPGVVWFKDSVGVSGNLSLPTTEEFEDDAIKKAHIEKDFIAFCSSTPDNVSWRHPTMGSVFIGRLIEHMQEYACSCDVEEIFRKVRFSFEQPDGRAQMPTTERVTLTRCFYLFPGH
Outline: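 Compounds were first tested in duplicate at 25 uM, with follow-up concentration series up to 50 uM. The bacterially expressed enzyme was read by fluorescence at 1 h post-dosing. Signal loss versus DMSO baseline indicates reduced enzyme activity.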

[8] = molecular target: human Colony Stimulating Factor 1 Receptor (CSF1R), CSF1R (gene 1436) (UniProt P07333); test: NVS_ENZ_hCSF1R: NovaScreen (NVS) Enzymatic Assay for human Colony Stimulating Factor 1 Receptor (CSF1R) (AID 2283150)
Sequence of human Colony Stimulating Factor 1 Receptor (CSF1R), CSF1R (gene 1436) (P07333 whole entry, looked up): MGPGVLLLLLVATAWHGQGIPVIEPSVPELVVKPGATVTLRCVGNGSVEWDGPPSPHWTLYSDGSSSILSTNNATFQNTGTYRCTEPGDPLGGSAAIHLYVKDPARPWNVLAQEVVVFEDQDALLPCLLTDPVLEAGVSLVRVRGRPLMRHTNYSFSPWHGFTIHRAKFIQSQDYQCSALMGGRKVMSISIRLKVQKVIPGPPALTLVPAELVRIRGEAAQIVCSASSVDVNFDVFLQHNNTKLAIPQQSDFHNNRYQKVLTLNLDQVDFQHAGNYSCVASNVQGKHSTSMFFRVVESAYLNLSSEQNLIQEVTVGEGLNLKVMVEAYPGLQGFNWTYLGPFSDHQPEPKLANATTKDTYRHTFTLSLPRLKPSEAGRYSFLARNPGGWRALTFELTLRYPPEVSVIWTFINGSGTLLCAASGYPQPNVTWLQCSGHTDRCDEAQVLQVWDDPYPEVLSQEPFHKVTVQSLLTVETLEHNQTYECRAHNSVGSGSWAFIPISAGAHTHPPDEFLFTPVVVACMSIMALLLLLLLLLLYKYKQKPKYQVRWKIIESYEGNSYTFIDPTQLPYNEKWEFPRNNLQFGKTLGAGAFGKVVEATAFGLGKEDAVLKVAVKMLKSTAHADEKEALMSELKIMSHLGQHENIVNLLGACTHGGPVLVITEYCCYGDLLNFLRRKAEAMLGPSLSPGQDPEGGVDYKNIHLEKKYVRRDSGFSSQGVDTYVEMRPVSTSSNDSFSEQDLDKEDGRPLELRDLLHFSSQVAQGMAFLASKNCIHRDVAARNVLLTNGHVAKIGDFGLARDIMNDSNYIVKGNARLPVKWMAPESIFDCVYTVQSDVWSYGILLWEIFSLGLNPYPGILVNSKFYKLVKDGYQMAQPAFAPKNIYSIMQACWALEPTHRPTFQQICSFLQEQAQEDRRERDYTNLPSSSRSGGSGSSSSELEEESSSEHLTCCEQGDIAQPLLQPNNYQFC
Outline: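 Compounds screened in duplicate at 25 uM, then concentration-response (top 50 uM) for those passing threshold such as 30% inhibition; recombinant CSF1R activity measured 1 h post-dosing via fluorescent substrate/product mobility-shift separation, loss of signal versus DMSO.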

[9] = molecular target: human Elastase, ELANE (gene 1991) (UniProt P08246); test: NVS_ENZ_hElastase: NovaScreen (NVS) Enzymatic Assay for human Elastase (AID 2283153)
Sequence of human Elastase, ELANE (gene 1991) (P08246 whole entry, looked up): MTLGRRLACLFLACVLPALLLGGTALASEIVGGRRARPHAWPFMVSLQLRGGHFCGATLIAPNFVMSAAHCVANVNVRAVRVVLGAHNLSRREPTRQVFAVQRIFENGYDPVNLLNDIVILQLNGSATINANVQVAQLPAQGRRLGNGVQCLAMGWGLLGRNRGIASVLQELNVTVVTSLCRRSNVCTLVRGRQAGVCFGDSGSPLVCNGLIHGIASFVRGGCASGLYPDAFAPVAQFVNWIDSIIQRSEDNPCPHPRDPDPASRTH
Outline: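 Concentration-response to 50 uM max, run singly for chemicals passing a threshold (e.g., 30% inhibition) in a duplicate 25 uM single-point screen. Neutrophil-derived human elastase, absorbance read-out of enzyme activity at 1.5 h; DMSO baseline.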

[10] = molecular target: human Acetylcholinesterase (AChE), ACHE (gene 43) (UniProt P22303); test: NVS_ENZ_hAChE: NovaScreen (NVS) Enzymatic Assay for human Acetylcholinesterase (AChE) (AID 2283129)
Outline: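 Actives from a duplicate single-point screen (25 uM) were followed up in concentration series. Enzyme activity read by absorbance (colorimetric) 0.33 hour after dosing, cell-free, normalized to DMSO, with loss of signal scored.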

[11] = molecular target: human AMP-activated Protein Kinase, alpha 1 (AMPKa1), PRKAA1 (gene 5562) (UniProt Q13131); test: NVS_ENZ_hAMPKa1: NovaScreen (NVS) Enzymatic Assay for human AMP-activated Protein Kinase, alpha 1 (AMPKa1) (AID 2283130)
Sequence of human AMP-activated Protein Kinase, alpha 1 (AMPKa1), PRKAA1 (gene 5562) (Q13131 whole entry, looked up): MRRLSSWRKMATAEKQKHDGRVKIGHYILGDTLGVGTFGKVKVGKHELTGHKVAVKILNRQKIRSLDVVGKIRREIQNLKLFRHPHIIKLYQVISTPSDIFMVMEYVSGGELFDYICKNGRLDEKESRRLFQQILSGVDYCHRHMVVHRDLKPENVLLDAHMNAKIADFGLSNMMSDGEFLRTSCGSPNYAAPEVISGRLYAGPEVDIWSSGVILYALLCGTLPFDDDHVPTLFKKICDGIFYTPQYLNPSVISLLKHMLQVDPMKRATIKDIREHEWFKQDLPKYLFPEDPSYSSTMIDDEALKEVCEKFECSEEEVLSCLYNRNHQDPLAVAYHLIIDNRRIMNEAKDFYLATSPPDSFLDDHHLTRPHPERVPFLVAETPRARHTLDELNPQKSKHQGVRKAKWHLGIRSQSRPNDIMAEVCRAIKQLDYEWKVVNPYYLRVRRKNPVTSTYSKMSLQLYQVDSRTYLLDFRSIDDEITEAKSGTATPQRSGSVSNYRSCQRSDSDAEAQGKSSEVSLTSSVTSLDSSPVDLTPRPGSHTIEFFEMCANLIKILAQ
Outline: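 Compounds were screened in duplicate at 25 uM, and those reaching ~30% inhibition were titrated up to 50 uM. The enzyme was recombinant human AMPKα1, and kinase turnover was read by fluorescence/mobility shift 1 h post-dosing as loss of signal versus DMSO.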

[12] = molecular target: human Dual Specificity Protein Phosphatase 3 (DUSP3), DUSP3 (gene 1845) (UniProt P51452); test: NVS_ENZ_hDUSP3: NovaScreen (NVS) Enzymatic Assay for human Dual Specificity Protein Phosphatase 3 (DUSP3) (AID 2283152);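 also: phosphatase activity of recombinant human DUSP3 on a fluorogenic substrate without cells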
Sequence of human Dual Specificity Protein Phosphatase 3 (DUSP3), DUSP3 (gene 1845) (P51452 whole entry, looked up): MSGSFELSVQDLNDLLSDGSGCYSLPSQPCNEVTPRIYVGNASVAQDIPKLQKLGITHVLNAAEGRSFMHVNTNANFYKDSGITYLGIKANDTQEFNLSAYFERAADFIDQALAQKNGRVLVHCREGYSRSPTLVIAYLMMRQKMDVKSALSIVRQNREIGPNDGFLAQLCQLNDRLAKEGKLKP
Outline: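 Cell-free fluorescence-intensity enzyme activity assay with recombinant protein and substrate; loss of signal fitted relative to DMSO baseline. Primary screen in duplicate at 25 uM, actives then run in concentration series; measured 0 h after dosing.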

[13] = molecular target: human Acid Phosphatase 1 (ACP1), ACP1 (gene 52) (UniProt P24666); test: NVS_ENZ_hACP1: NovaScreen (NVS) Enzymatic Assay for human Acid Phosphatase 1 (ACP1) (AID 2283136)
Sequence of human Acid Phosphatase 1 (ACP1), ACP1 (gene 52) (P24666 whole entry, looked up): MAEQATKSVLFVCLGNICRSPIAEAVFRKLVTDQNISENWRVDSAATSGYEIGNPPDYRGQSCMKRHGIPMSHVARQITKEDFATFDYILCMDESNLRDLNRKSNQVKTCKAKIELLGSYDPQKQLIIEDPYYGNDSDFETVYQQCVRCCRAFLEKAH
Outline: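 Cell-free fluorescence read-out of phosphatase activity, substrate and product separated by mobility shift, taken 1.5 h after compound addition; protein produced in Sf9. Single 25 uM duplicate screen, followed by concentration series for actives, scored as signal loss relative to DMSO.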

[14] = molecular target: human Caspase 8 (CASP8), CASP8 (gene 841) (UniProt Q14790); test: NVS_ENZ_hCASP8: NovaScreen (NVS) Enzymatic Assay for human Caspase 8 (CASP8) (AID 2283146)
Outline: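 The primary screen tested compounds in duplicate at a single 25 uM concentration, with actives followed up in concentration series. Activity of recombinant (E. coli) protease was measured by fluorescence 1 h post-dose, as signal loss against DMSO.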

[15] = molecular target: human Caspase 2 (CASP2), CASP2 (gene 835) (UniProt P42575); test: NVS_ENZ_hCASP2: NovaScreen (NVS) Enzymatic Assay for human Caspase 2 (CASP2) (AID 2283135)
Outline: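 Single-point duplicate testing at 25 uM preceded concentration series topping at 50 uM. Activity of the recombinant E. coli-derived protease was followed by fluorescent substrate cleavage 1 h post-dosing, relative to DMSO.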

[16] = molecular target: human Casein Kinase 1-delta (CK1D), CSNK1D (gene 1453) (UniProt P48730); test: NVS_ENZ_hCK1D: NovaScreen (NVS) Enzymatic Assay for human Casein Kinase 1-delta (CK1D) (AID 2283148)
Outline: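 Recombinant human CK1-delta, cell-free; fluorescent substrate with electrophoretic mobility-shift separation of product, read 1 h after dosing. Single 25 uM duplicate screen, then concentration-response up to 50 uM; loss of signal vs DMSO.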

[17] = molecular target: human Caspase 5 (CASP5), CASP5 (gene 838) (UniProt P51878); test: NVS_ENZ_hCASP5: NovaScreen (NVS) Enzymatic Assay for human Caspase 5 (CASP5) (AID 2283137)
Outline: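 Caspase 5 enzyme activity, detected as fluorescence signal loss, is measured in a biochemical format using E. coli-expressed protein. Reading occurs 2 hours post-dosing. Screening runs at 25 uM, with confirmed actives titrated to 50 uM maximum.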

SMILES: COC(=O)c1ccccc1S(=O)(=O)NC(=O)N(C)c1nc(C)nc(OC)n1
- AC50 [1]: 6.07 µM (active)
- outcome [2]: inactive
- outcome [3]: inactive

SMILES: Cc1cc(C)nc(NC(=O)NS(=O)(=O)c2ccccc2C(=O)OC2COC2)n1
- outcome [3]: inactive

SMILES: O=C(Nc1ccccc1)Nc1cnns1
- AC50 [4]: 10.7 µM (active)
- outcome [5]: inactive
- AC50 [6]: 10.9 µM (active)

SMILES: COC(=O)c1ccccc1CS(=O)(=O)NC(=O)Nc1nc(OC)cc(OC)n1
- outcome [2]: inactive

SMILES: CC1(C)C(C=C(Cl)Cl)C1C(=O)OC(C#N)c1ccc(F)c(Oc2ccccc2)c1 (stereo not given)
- outcome [7]: inactive
- AC50 [4]: 3.31 µM (active)
- outcome [8]: inactive
- outcome [9]: inactive

SMILES: N#Cc1c(Cl)c(Cl)c(Cl)c(C#N)c1Cl
- outcome [10]: inactive
- AC50 [11]: 4.96 µM (active)
- outcome [2]: inactive
- outcome [3]: inactive
- outcome [5]: inactive
- AC50 [6]: 33.6 µM (active)
- AC50 [12]: 17.7 µM (active)

SMILES: CNC(=O)CSP(=S)(OC)OC
- outcome [2]: inactive

SMILES: CCCN(CCOc1c(Cl)cc(Cl)cc1Cl)C(=O)n1ccnc1
- outcome [12]: inactive

SMILES: CCC(C)(NC(=O)c1cc(Cl)c(C)c(Cl)c1)C(=O)CCl (stereo not given)
- outcome [6]: inactive

SMILES: Oc1cc(Cl)ccc1Oc1ccc(Cl)cc1Cl
- outcome [11]: inactive
- outcome [13]: inactive
- AC50 [4]: 25.5 µM (active) and 28.2 µM (active) and 7.92 µM (active)
- outcome [4]: inactive
- AC50 [3]: 41.4 µM (active)
- outcome [14]: inactive
- outcome [8]: inactive
- outcome [12]: inactive
- outcome [9]: inactive

SMILES: CC[C@H](C)[C@H]1O[C@]2(C=C[C@@H]1C)C[C@@H]1C[C@@H](C/C=C(\C)[C@@H](O[C@H]3C[C@H](OC)[C@@H](O[C@H]4C[C@H](OC)[C@@H](O)[C@H](C)O4)[C@H](C)O3)[C@@H](C)/C=C/C=C3\CO[C@@H]4[C@H](O)C(C)=C[C@@H](C(=O)O1)[C@]34O)O2 (tested in a mixture with another compound)
- AC50 [11]: 31.2 µM (active)
- AC50 [12]: 2.74 µM (active)

SMILES: CNC(=O)Oc1ccccc1OC(C)C
- AC50 [10]: 25 µM (active)

SMILES: C#CCN1C(=O)COc2cc(F)c(N3C(=O)C4=C(CCCC4)C3=O)cc21
- outcome [15]: inactive
- outcome [13]: inactive

SMILES: CCOc1nc(NC)nc(NC(=O)NS(=O)(=O)c2ccccc2C(=O)OC)n1
- AC50 [16]: 18.4 µM (active)

SMILES: O=C(O)C(F)(F)C(F)(F)C(F)(F)C(F)(F)C(F)(F)C(F)(F)C(F)(F)F
- outcome [7]: inactive
- outcome [13]: inactive
- outcome [17]: inactive
- AC50 [4]: 3.58 µM (active) and 1.2 µM (active)
- outcome [3]: inactive
- outcome [5]: inactive
- outcome [12]: inactive
- outcome [9]: inactive
